# PubChem BioAssay (NCI)
# The panel holds about 83,000 compounds, 20% with a hit somewhere; the sample as a whole holds those more often.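 48-hour exposure, single concentration, 96-well plates; percent growth endpoint where 0 means no net growth. Active: below 10.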 Unmarked numbers belong to inactive results. Calls of active or inactive are those of the source.
# Test system: NCI-H23 lung
# Assay: NCI-60 one-dose screen, 48 h (100 = growth as untreated, 0 = no growth, -100 = all killed)
# Details: 10 µM unless noted
row,Compound,growth
1,COc1cc(CNC(=O)C[C@H](C)CCC=C(C)C)ccc1OCc1cn(-c2ccc(Br)cc2)nn1,60.1%
2,N#CC1=C(c2cccs2)Nc2c(c(-c3ccccc3)nn2-c2ccccc2)C12C(=O)Nc1ccccc12 (stereo not given),13.6%
3,N#Cc1c(-c2ccc(F)cc2)nc(SCc2ccc(F)cc2)nc1N1CCNCC1,-61.3% (active)
4,COc1cc(NC(=O)CSc2nnc(-c3ccc(-c4nc5ccc(Cl)cc5[nH]4)cc3)o2)cc(OC)c1OC,52.2%
5,CN(C)c1nc(NCCNS(=O)(=O)c2ccc(C(=O)/C=C/c3ccc(C(F)(F)F)cc3)cc2)nc(N2CCOCC2)n1,-64.2% (active)
6,COc1cc(CNC(=O)C[C@H](C)CCC=C(C)C)ccc1OCc1cn(-c2ccc(Cl)cc2Cl)nn1,56.6%
7,O=C(N=Nc1c(O)[nH]c2ccc(Cl)cc12)c1ccc2nc(-c3ccc(Cl)cc3)[nH]c2c1,-71.5% (active)
8,CC1=C(C(=O)OCc2ccccc2)C(c2ccc(N(C)C)cc2)n2c(nc3ccccc32)N1 (stereo not given),90.8%
9,Cn1cc(-c2cc(N)n3nc(-c4c[nH]c5ccc(F)cc45)cc3n2)c2cc(Br)cnc21,94.3%
10,CCCCC[C@@H]1C/C=C(\C)[C@@H](O)C(C)(C)C(=O)[C@@H](C)/C=C(\C)[C@@H]2C[C@H](O)C[C@](O)(CC(=O)O1)O2,31%
11,COc1ccc2c(c1)c(-c1cc(N)n3nc(-c4c[nH]c5ccccc45)cc3n1)cn2C,-69.9% (active)
12,COc1ccccc1NC(=O)N/N=C/c1c[nH]c2ccccc12,0.507% (active)
13,CC[C@]12C=CCN3CC[C@@]4(c5ccc(OC)cc5N(C)[C@H]4[C@@](O)(C(=O)OC)[C@@H]1OC(=O)CCCC[P+](c1ccc(F)cc1)(c1ccc(F)cc1)c1ccc(F)cc1)[C@@H]32,23.6%
14,Cc1ccc(Cl)cc1NC(=O)Nc1nc2ccc([N+](=O)[O-])cc2s1,-28.6% (active)
15,Nc1nnc(CS(=O)(=O)c2ccccc2)s1,107%
16,N#CC1=C(c2cccs2)Nc2c(c(-c3ccccc3)nn2-c2ccccc2)C12C(=O)Nc1ccc(Br)cc12 (stereo not given),2.18% (active)
17,N#Cc1ccc(C(=O)CSc2nc3c(c(Nc4ccc(S(N)(=O)=O)cc4)n2)CCC3)cc1,-0.896% (active)
18,Cc1cccc(-c2ccccc2Oc2ccc3nnc(Cl)n3n2)c1,96.8%

row,Compound,growth
1,COC(=O)c1cc(C(=O)CBr)n2c1ccc1c3ccccc3ccc12,51.4%
2,O=C(Cn1c(/C=C/c2ccc([N+](=O)[O-])cc2)nc2ccccc2c1=O)Nc1ccccc1,54.9%
3,CC(C)C[C@H](NC(=O)CNC(=O)C[C@H]1O[C@@H]2OC3(C)CC[C@H]4[C@H](C)CC[C@@H]([C@H]1C)[C@@]24O3)B(O)O,-37.1% (active)
4,COc1ccccc1/C=C/c1cccc(NC(=S)NCCCCN(C)C)c1,-97.5% (active)
5,CCCn1c(NC(=O)c2cccc(C(N)=O)c2)nc2cc(CN3CCCCC3)ccc21,88.1%
6,Fc1cccc(CNc2nc(SCCN3CCOCC3)nc3c2cnn3CC(Cl)c2ccc(Br)cc2)c1 (stereo not given),46.2%
7,COc1ccc(NC(=O)Nc2nc3ccc([N+](=O)[O-])cc3s2)cc1,-2.33% (active)
8,O=C1c2cccc3c(N4CCN(c5ccccc5)CC4)ccc(c23)C(=O)N1c1cccc(-c2nn(-c3ccccc3)cc2-c2nc3ccccc3s2)c1,88.5%
9,Clc1ccccc1Nc1nnc(-c2c[nH]c3ccccc23)o1,22.2%
10,Nc1nnc(-c2cncc(Br)c2)c(-c2c[nH]c3ccc(Br)cc23)n1,70.7%
11,O=C(CSc1nc2ccccc2c(=O)[nH]1)NNC(=O)c1ccccc1Cl,104%
12,COc1c2c(c(Br)c3c1C(CCc1ccccc1)N(C)CC3)OCO2 (stereo not given),16.4%
13,Cn1cc(-c2cc3nc(-c4c[nH]c5ccccc45)cc(N)n3n2)c2ccccc21,-56.9% (active)
14,O=C(/C=C1\C(=O)N(Cc2ccccc2)c2ccccc21)c1cc2ccccc2oc1=O,89.4%
15,O=c1ccc(Cn2c(C(F)(F)F)cc3c(Cl)ncnc32)c[nH]1,17.7%
16,O=C1CC(c2ccc(I)cc2)OC2C=Cc3ccccc3C12 (stereo not given),98.2%
17,COC(=O)c1c(C(=O)OC)c2ccc3c4ccccc4ccc3n2c1C(=O)OC,102%
